The results in this text go back to PubChem BioAssay (NCI).

What all share (assay): NCI-60 one-dose screen, 48 h (100 = growth as untreated, 0 = no growth, -100 = all killed)
One assay relates to HT29 colon. Conditions: 10 µM unless noted.
The next assay deals with SNB-75 CNS. The settings on record: 10 µM unless noted.
In the next assay the test system is SNB-19 CNS. Conditions: 10 µM unless noted.
Another assay concerns U251 CNS. The settings on record: 10 µM unless noted.
Another assay concerns PC-3 prostate. The settings on record: 10 µM unless noted.
Another assay deals with SK-MEL-5 melanoma. The settings on record: 10 µM unless noted.
The test system of the next assay is UACC-62 melanoma. Conditions: 10 µM unless noted.
A further assay has as its system LOX IMVI melanoma. The settings on record: 10 µM unless noted.
Another assay has as its system SK-MEL-28 melanoma. The settings on record: 10 µM.
In the next assay the test system is SK-MEL-2 melanoma. The settings on record: 10 µM unless noted.
A further assay concerns SN12C renal. The settings on record: 10 µM unless noted.
Another assay has as its system UO-31 renal. Conditions: 10 µM unless noted.
The subject of another assay is TK-10 renal. The settings on record: 10 µM unless noted.
The test system of the next assay is ACHN renal. The settings on record: 10 µM unless noted.
In the next assay the test system is CAKI-1 renal. Conditions: 10 µM unless noted.
For another assay, the system named is A498 renal. Conditions: 10 µM unless noted.
Another assay concerns CCRF-CEM leukemia. Conditions: 10 µM unless noted.
Another assay has as its system SR leukemia. Conditions: 10 µM unless noted.
A further assay deals with MOLT-4 leukemia. The settings on record: 10 µM unless noted.
A further assay relates to EKVX NSCLC. The settings on record: 10 µM unless noted.

The panel holds about 83,000 compounds, 20% with a hit somewhere; the sample as a whole holds those more often.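 Single-dose data. Exposure time 48 hours. Values below 10 considered active.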 Values without a mark were called inactive. Calls of active or inactive are those of the source.

In the case of `CN(C)CCCNCc1ccc(-c2ccc(F)c(Cl)c2)o1`, the growth in the assay on HT29 colon was -30.6% (active); in the assay on SNB-75 CNS it was 40.5%; with SNB-19 CNS, 73.6%; with U251 CNS it was -29.8% (active); in the assay on PC-3 prostate it was 38.7%; with SK-MEL-5 melanoma it was 6.38% (active). Besides, the growth was 20.1% in the assay on UACC-62 melanoma; -90.1% (active) in the assay with LOX IMVI melanoma; -86.9% (active) in the assay with SK-MEL-28 melanoma; -14.8% (active) with SK-MEL-2 melanoma; 60.2% in the assay on SN12C renal; 16.7% in the assay with UO-31 renal. Also, the growth in the assay on TK-10 renal was 42.8%; in the assay on ACHN renal it was 30.1%; with CAKI-1 renal, 37.5%; in the assay on A498 renal, 78.2%; with CCRF-CEM leukemia it was 1.99% (active); in the assay on SR leukemia, -22.9% (active).
As for `COc1ccc(-c2nsc3c2NC(=O)CC3c2ccc3c(c2)OCCO3)cc1` (centres undefined), the growth with HT29 colon was -0.622% (active); in the assay on SNB-75 CNS it was 35.1%; in the assay with SNB-19 CNS it was 56.8%; with U251 CNS, 24.3%; with PC-3 prostate it was 23.6%; in the assay on SK-MEL-5 melanoma, 27%. For the same compound, the growth in the assay with UACC-62 melanoma is 32.2%; in the assay with LOX IMVI melanoma, 44.3%; with SK-MEL-28 melanoma, 43.1%; with SK-MEL-2 melanoma it was 57.5%; in the assay on SN12C renal it was 44.4%; in the assay with UO-31 renal, 53.6%. The growth is 43.4% in the assay on TK-10 renal; 38.6% in the assay on CAKI-1 renal; 19% with A498 renal; 28.3% with MOLT-4 leukemia; 28.9% in the assay on SR leukemia.
On to `O=C(NC1CCCCC1)C(c1cccs1)N(CCc1ccccc1)C(=O)c1ccco1` (centres undefined), for which the growth in the assay on HT29 colon was 69.6%; with SNB-75 CNS, 91.2%; in the assay on SNB-19 CNS it was 96.4%; in the assay with U251 CNS, 96.9%; in the assay on PC-3 prostate, 92.9%; in the assay with SK-MEL-5 melanoma, 97.5%. For the same compound, the growth in the assay with UACC-62 melanoma was 90.3%; with LOX IMVI melanoma, 94.7%; with SK-MEL-28 melanoma, 105%; with SK-MEL-2 melanoma it was 84%; in the assay on SN12C renal, 92.2%; with UO-31 renal, 100%. Moreover, the growth is 94.5% in the assay with TK-10 renal; 83% with CAKI-1 renal; 93% in the assay on A498 renal; 93.8% in the assay on CCRF-CEM leukemia; 84.9% in the assay with MOLT-4 leukemia; 85.8% in the assay with SR leukemia.
On to `FC(F)(F)c1cccc(Nc2nc3ccccc3nc2Nc2cccc(C(F)(F)F)c2)c1`, for which the growth in the assay on HT29 colon is -53.7% (active); in the assay on SNB-75 CNS, -92.3% (active); in the assay with SNB-19 CNS, 7.81% (active); in the assay with U251 CNS it was -34% (active); with PC-3 prostate it was 15.4%; in the assay with SK-MEL-5 melanoma, -95.6% (active). The growth was -62.6% (active) in the assay on UACC-62 melanoma; -79.4% (active) in the assay on LOX IMVI melanoma; -85.5% (active) in the assay with SK-MEL-28 melanoma; -62.5% (active) with SK-MEL-2 melanoma; 32.3% in the assay with SN12C renal; -74.7% (active) with UO-31 renal. The growth was -50.1% (active) in the assay on TK-10 renal; -21.5% (active) in the assay with ACHN renal; 54% in the assay with A498 renal; -2.8% (active) in the assay on CCRF-CEM leukemia; -29.4% (active) with SR leukemia.
Take `O=C(c1nc2ccccc2[nH]1)C1[C@@H](c2cccc(O)c2)C2CC3CCCCC3N2[C@@]12C(=O)Nc1cc(Cl)ccc12` (some centres undefined): the growth with HT29 colon was 50.6%; in the assay on SNB-75 CNS, 27.2%; with SNB-19 CNS it was 42.4%; in the assay with U251 CNS, 37.7%; with PC-3 prostate, 24%; in the assay on SK-MEL-5 melanoma it was 37.2%. For the same compound, the growth in the assay on UACC-62 melanoma is 47.6%; with LOX IMVI melanoma, 22.3%; in the assay on SK-MEL-28 melanoma, 45%; with EKVX NSCLC, 41.9%; in the assay with SN12C renal, 43.6%; in the assay on UO-31 renal, 33.5%. Also, the growth in the assay with TK-10 renal is 72.4%; in the assay with ACHN renal, 30.4%; in the assay on CAKI-1 renal, 80%; in the assay on A498 renal, 52.7%; in the assay on CCRF-CEM leukemia, 15%; in the assay with MOLT-4 leukemia it was 7.08% (active). In addition, in the assay on SR leukemia, the growth is 3.72% (active).
Regarding `COc1cc2nc(-c3cccc4cccnc34)nc(NC3CCN(Cc4ccccc4)CC3)c2cc1OC`, the growth with HT29 colon is -87.2% (active); with SNB-75 CNS, -87.8% (active); in the assay with SNB-19 CNS it was -78.2% (active); with U251 CNS, -78.4% (active); in the assay with PC-3 prostate it was -84.4% (active); in the assay with SK-MEL-5 melanoma, -96.8% (active). The growth with UACC-62 melanoma was -82.3% (active); in the assay on LOX IMVI melanoma it was -82.3% (active); in the assay with SK-MEL-28 melanoma, -76.9% (active); in the assay with EKVX NSCLC, -66.2% (active); in the assay with SN12C renal, -82.4% (active); in the assay on UO-31 renal, -83% (active). In addition, the growth was -88.7% (active) in the assay on TK-10 renal; -94.5% (active) with ACHN renal; -88.3% (active) in the assay with CAKI-1 renal; -72.2% (active) in the assay on A498 renal; -30.1% (active) with CCRF-CEM leukemia; -32.4% (active) in the assay with MOLT-4 leukemia. The growth in the assay with SR leukemia is -7.18% (active).
As for `O=C(CSc1ccc2nnc(-c3cccc(F)c3)n2n1)Nc1ccc2c(c1)OCO2`, the growth in the assay on HT29 colon is 99.6%; with SNB-75 CNS, -22.3% (active); in the assay on SNB-19 CNS it was 100%; in the assay on U251 CNS, 70.3%; in the assay with PC-3 prostate it was 40.1%; in the assay on SK-MEL-5 melanoma it was 86.1%. Besides, the growth in the assay with UACC-62 melanoma is 83.2%; with LOX IMVI melanoma it was 61.1%; in the assay on SK-MEL-28 melanoma, 79.7%; in the assay on SK-MEL-2 melanoma it was 92.6%; with SN12C renal, 80.5%; in the assay with UO-31 renal, 70.4%. Moreover, the growth with TK-10 renal was 112%; in the assay with ACHN renal it was 87.9%; in the assay with CAKI-1 renal, 84.1%; in the assay on A498 renal, 104%; in the assay with CCRF-CEM leukemia it was 32.5%; in the assay with SR leukemia, 56.3%.
On to `CCCCCCc1cc2cc(-c3nc4ccccc4[nH]3)c(=Nc3ccccc3C)oc2cc1O`, for which the growth in the assay on HT29 colon is 2.75% (active); with SNB-75 CNS, 47.8%; in the assay with SNB-19 CNS, 71.7%; in the assay on U251 CNS it was 34%; with PC-3 prostate, 37.6%; in the assay on SK-MEL-5 melanoma, 41.7%. Also, the growth was 54.5% in the assay with UACC-62 melanoma; 25.5% in the assay on LOX IMVI melanoma; -10.3% (active) in the assay with SK-MEL-28 melanoma; 47.2% with SK-MEL-2 melanoma; 45.8% with SN12C renal; 20.3% in the assay with UO-31 renal. For the same compound, the growth was 46.8% in the assay on TK-10 renal; 51% in the assay with ACHN renal; 79.7% in the assay on A498 renal; 25.3% with CCRF-CEM leukemia; 21% in the assay with MOLT-4 leukemia; -14.5% (active) with SR leukemia.
